Test results as given in PubChem BioAssay (NCATS).
Results filed as inconclusive are left out. A number with no mark means an inactive call. Calls follow the shape of the full dose curve.

System: not listed separately
Assay: Natriuretic polypeptide receptor (hNpr1) antagonism - Pilot counterscreen GloSensor control cell line (AID 1347045)
Conditions: HEK293 cGMP GloSensor cells, SNP-stimulated luminescence, 20 min; series mostly up to 38.3 µM; activity change, negative = inhibition: at the top concentration
Outline: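 Control counterscreen: luciferase cGMP-biosensor HEK293 cells (no Npr1) received compound for 30 min at room temperature after GloSensor substrate loading. Luminescence was measured before and 20 min after soluble guanylyl cyclase activation by 50 uM nitroprusside.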
% is scaled to controls: 0 for no effect and ±100 for the full control effect.

| Structure (SMILES) | activity change, negative = inhibition |
| --- | --- |
| NCC(CC(=O)O)c1ccc(Cl)cc1 (configuration not stated) | 2.6% |
| NCC(O)c1ccc(O)cc1 (configuration not stated) | 3.67% |
| Cc1ccc(S(=O)(=O)N[C@@H](CCCCN)C(=O)CCl)cc1 | -12% |
| CC(=O)[C@H]1CC[C@H]2[C@@H]3CC[C@H]4C[C@](C)(O)CC[C@]4(C)[C@H]3CC[C@]12C | -2.18% |
| CCCN1CCC[C@@H]2Cc3nc(N)ncc3C[C@H]21 | -1.26% |
| c1ccc(C2CC2)c(OCC2=NCCN2)c1 | 10.3% |
| Cc1cccc(C)c1NC1=NCCCS1 | 7.34% |

Target: Atrial natriuretic peptide receptor 1 (Homo sapiens) (UniProt P16066)
Assay: Natriuretic polypeptide receptor (hNpr1) antagonism - Pilot screen (AID 1347049);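 also: HEK293 cells with hNpr1 and GloSensor cGMP luciferase stimulated by 0.1 nM hNppA; agonist-evoked cGMP luminescence read 20 min after hNppA addition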
Conditions: hNpr1 cells, antagonist mode cGMP read-out; series mostly up to 57.5 µM; activity change, negative = inhibition: at the top concentration
Outline: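 Cells expressing receptor plus cGMP biosensor are seeded and incubated overnight at 37C, then loaded with GloSensor reagent (2% final) at room temperature for 2 h. Library compounds go on for 30 min. A pre-read precedes agonist (hNppA, 0.1 nM final) and a 20-min readout.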

Sequence of Atrial natriuretic peptide receptor 1 (Homo sapiens) (P16066 whole entry, looked up): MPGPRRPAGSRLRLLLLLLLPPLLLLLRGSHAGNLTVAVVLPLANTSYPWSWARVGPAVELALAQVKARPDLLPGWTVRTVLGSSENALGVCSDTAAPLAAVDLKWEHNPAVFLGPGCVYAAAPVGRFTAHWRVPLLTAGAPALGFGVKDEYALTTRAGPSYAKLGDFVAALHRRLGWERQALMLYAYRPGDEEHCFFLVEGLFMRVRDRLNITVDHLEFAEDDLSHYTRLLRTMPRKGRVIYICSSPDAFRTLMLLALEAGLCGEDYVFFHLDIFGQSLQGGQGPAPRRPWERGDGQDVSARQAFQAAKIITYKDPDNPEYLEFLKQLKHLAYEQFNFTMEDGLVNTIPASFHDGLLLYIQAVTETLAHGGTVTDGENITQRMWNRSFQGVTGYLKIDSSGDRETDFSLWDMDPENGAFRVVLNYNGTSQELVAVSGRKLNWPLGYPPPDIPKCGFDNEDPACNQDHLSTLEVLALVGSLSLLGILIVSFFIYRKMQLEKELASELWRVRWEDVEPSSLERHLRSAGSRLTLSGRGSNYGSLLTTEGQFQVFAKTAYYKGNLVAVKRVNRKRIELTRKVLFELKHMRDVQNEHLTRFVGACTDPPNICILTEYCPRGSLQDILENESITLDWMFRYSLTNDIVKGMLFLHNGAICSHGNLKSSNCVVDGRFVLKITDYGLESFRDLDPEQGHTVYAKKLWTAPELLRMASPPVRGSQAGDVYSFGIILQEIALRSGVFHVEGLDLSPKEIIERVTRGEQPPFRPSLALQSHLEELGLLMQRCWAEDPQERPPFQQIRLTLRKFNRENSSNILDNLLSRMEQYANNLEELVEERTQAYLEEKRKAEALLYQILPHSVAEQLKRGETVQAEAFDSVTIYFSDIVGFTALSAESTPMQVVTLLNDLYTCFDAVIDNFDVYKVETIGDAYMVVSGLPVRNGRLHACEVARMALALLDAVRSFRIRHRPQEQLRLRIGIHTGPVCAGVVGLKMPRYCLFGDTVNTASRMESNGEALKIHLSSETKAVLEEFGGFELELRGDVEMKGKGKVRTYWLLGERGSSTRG

| Structure (SMILES) | activity change, negative = inhibition |
| --- | --- |
| NCC(CC(=O)O)c1ccc(Cl)cc1 (configuration not stated) | 0.0647% |
| NCC(O)c1ccc(O)cc1 (configuration not stated) | -1.31% |
| Cc1ccc(S(=O)(=O)N[C@@H](CCCCN)C(=O)CCl)cc1 | -2.61% |
| CCCN1CCC[C@@H]2Cc3nc(N)ncc3C[C@H]21 | 9.79% |
| c1ccc(C2CC2)c(OCC2=NCCN2)c1 | 5.39% |
